Assay results: PubChem BioAssay (NCI)
Compounds without any hit were thinned out: in the full panel of roughly 83,000, 20% have a hit.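 Method: cells in 96-well plates; compound added at one concentration; 48 h incubation; percent growth measured; values under 10 scored active.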 The source made the active and inactive calls.

system: KM12 colon; test: NCI-60 one-dose screen, 48 h (100 = growth as untreated, 0 = no growth, -100 = all killed); conditions: 10 µM unless noted

SMILES | growth
Fc1cccc(CNc2nc(SCCN3CCOCC3)nc3c2cnn3CC(Cl)c2ccc(Br)cc2)c1 (configuration not stated) | 8.48% (active)
O=C(Nc1nc2ccc([N+](=O)[O-])cc2s1)Nc1ccc(Cl)cc1Cl | 60.2% (inactive)
Nc1nnc(CS(=O)(=O)c2ccccc2)s1 | 101% (inactive)
CCCCCCCCc1ccc(C(=O)Nc2ccc(C)cc2C(=O)O)cc1 | 50.3% (inactive)
COc1ccc2c(c1)c(-c1cc(N)n3nc(-c4c[nH]c5ccccc45)cc3n1)cn2C | -74.8% (active)
Clc1ccc(CNc2nc(SCCN3CCOCC3)nc3c2cnn3CC(Cl)c2ccc(Br)cc2)cc1 (configuration not stated) | 28% (inactive)
CCC(=O)c1cc(C(=O)OC)c2ccc3c4ccccc4ccc3n12 | 84.7% (inactive)
Nc1cc(-c2c[nH]c3ccc(Cl)cc23)nc2cc(-c3c[nH]c4ccccc34)nn12 | -70.5% (active)
CCCCNc1ccc2c3c(cccc13)C(=O)N(NCC(O)COc1ccc3c(C)cc(=O)oc3c1)C2=O (configuration not stated) | 85.7% (inactive)
O=C(OCCOCCO)N(c1cccc(Br)c1)c1nc(SCCN2CCOCC2)nc2c1cnn2CC(Cl)c1ccc(Br)cc1 (configuration not stated) | -8.97% (active)
CCN1C(=O)N(CC)C2NNC(Sc3c(C(=O)O)c4ccccc4n(CC(C)C)c3=O)=NC21 (configuration not stated) | 21.4% (inactive)
CCN1C(=O)N(CC)C2NNC(Sc3c(C(=O)O)c4ccccc4n(CCC(C)C)c3=O)=NC21 (configuration not stated) | 21.3% (inactive)
COc1ccc(C(=O)c2cc(C(C)=O)c3c(C)cc(C)cn23)cc1 | 71.2% (inactive)
O=C(N/N=C/c1ccc(Cl)cc1)c1ccc(OCc2nc3ccc(Cl)cc3[nH]2)cc1 | 52.9% (inactive)
COC(=O)c1cc(C(=O)C(Br)Br)n2c1ccc1c3ccccc3ccc12 | 39.7% (inactive)
O=C(Nc1nc2ccccc2s1)Nc1ccccc1Cl | 93.1% (inactive)
Oc1ccc(Cl)c(Nc2ncnc3c2cnn3CC(Cl)c2ccc(Br)cc2)c1 (configuration not stated) | 85.9% (inactive)
ClC(Cn1ncc2c(Nc3cccc(Br)c3)nc(SCCN3CCOCC3)nc21)c1ccc(Br)cc1 (configuration not stated) | -20% (active)
Nc1cc(-c2c[nH]c3ccc(F)cc23)nc2cc(-c3c[nH]c4ccccc34)nn12 | -54.1% (active)

SMILES | growth
O=C1Nc2cc(-c3ccc(NS(=O)(=O)c4ccc(F)c(Cl)c4)cc3)ccc2/C1=C/c1ccc[nH]1 | 13.6% (inactive)
O=C1CCC(N2C(=O)c3cccc(NCCOCCOCCOCCC(=O)NCCCC(=O)NC(c4ccc5c(c4)OCO5)c4cc(Cl)c5cccnc5c4O)c3C2=O)C(=O)C1 (configuration not stated) | 13.4% (inactive)
Cn1cc(-c2cc3nc(-c4c[nH]c5ccccc45)cc(N)n3n2)c2ccccc21 | -33.9% (active)
CN1C(=O)C(O)(CC(=O)c2cc3ccccc3oc2=O)c2ccccc21 (configuration not stated) | 96.9% (inactive)
COc1ccc(Nc2nnc(-c3c[nH]c4ccccc34)o2)cc1 | 65.3% (inactive)
Cc1cccc(C)c1Nc1nnc(-c2c[nH]c3ccccc23)o1 | 102% (inactive)
Cc1ccc(O)cc1Nc1nc(SCCN2CCOCC2)nc2c1cnn2CC(Cl)c1ccc(Br)cc1 (configuration not stated) | 17% (inactive)
Fc1ccccc1CNc1nc(SCCN2CCOCC2)nc2c1cnn2CC(Cl)c1ccc(Br)cc1 (configuration not stated) | 8.13% (active)
COC(=O)c1cc(C(=O)CBr)n2c1ccc1c3ccccc3ccc12 | 84% (inactive)
Oc1ccc(F)c(Nc2nc(SCCN3CCOCC3)nc3c2cnn3CC(Cl)c2ccc(Br)cc2)c1 (configuration not stated) | 11% (inactive)
COC(=O)c1c(C(=O)OC)c2ccc3c4ccccc4ccc3n2c1C(=O)C(C)Br (configuration not stated) | 91.5% (inactive)
Cc1nn(-c2ccccc2)c2nc(C)n(C(=O)N/N=C/c3cccc([N+](=O)[O-])c3)c(=O)c12 | 100% (inactive)
COc1c2c(c(Br)c3c1C(CCc1ccccc1)N(C)CC3)OCO2 (configuration not stated) | 11.4% (inactive)
COc1ccc2[nH]cc(-c3cc(N)n4nc(-c5c[nH]c6ccccc56)cc4n3)c2c1 | -48.8% (active)
CC(C)(C)C(=O)C1CC(C#N)=C2C=Cc3c(ccc4ccccc34)N21 (configuration not stated) | 97% (inactive)
Oc1ccc(Cl)c(Nc2nc(SCCN3CCOCC3)nc3c2cnn3CC(Cl)c2ccc(Br)cc2)c1 (configuration not stated) | 17.1% (inactive)
Fc1ccc(F)c(CNc2nc(SCCN3CCOCC3)nc3c2cnn3CC(Cl)c2ccc(Br)cc2)c1 (configuration not stated) | 4.2% (active)
CN1CCN(C(=O)Oc2cc3c(c4ccccc24)[C@H](CCl)CN3C(=O)c2cc3cc(OCCCN4CCC4)ccc3[nH]2)[C@H]2CSSC[C@H]21 | 2.01% (active)
Nc1nc(-c2ccccc2)c(N=Nc2ccc(Cl)cc2Cl)s1 | -70.8% (active)

system: MDA-MB-468 breast; test: as above; conditions: 10 µM unless noted

SMILES | growth
Fc1cccc(CNc2nc(SCCN3CCOCC3)nc3c2cnn3CC(Cl)c2ccc(Br)cc2)c1 (configuration not stated) | 3.38% (active)
O=C(Nc1nc2ccc([N+](=O)[O-])cc2s1)Nc1ccc(Cl)cc1Cl | 29.1% (inactive)
Nc1nnc(CS(=O)(=O)c2ccccc2)s1 | 111% (inactive)
CCCCCCCCc1ccc(C(=O)Nc2ccc(C)cc2C(=O)O)cc1 | 70.5% (inactive)
COc1ccc2c(c1)c(-c1cc(N)n3nc(-c4c[nH]c5ccccc45)cc3n1)cn2C | -73.8% (active)
Clc1ccc(CNc2nc(SCCN3CCOCC3)nc3c2cnn3CC(Cl)c2ccc(Br)cc2)cc1 (configuration not stated) | 39.9% (inactive)
CCC(=O)c1cc(C(=O)OC)c2ccc3c4ccccc4ccc3n12 | 83.6% (inactive)
Nc1cc(-c2c[nH]c3ccc(Cl)cc23)nc2cc(-c3c[nH]c4ccccc34)nn12 | -72.3% (active)
CCCCNc1ccc2c3c(cccc13)C(=O)N(NCC(O)COc1ccc3c(C)cc(=O)oc3c1)C2=O (configuration not stated) | 68.8% (inactive)
O=C(OCCOCCO)N(c1cccc(Br)c1)c1nc(SCCN2CCOCC2)nc2c1cnn2CC(Cl)c1ccc(Br)cc1 (configuration not stated) | -2.54% (active)
CCN1C(=O)N(CC)C2NNC(Sc3c(C(=O)O)c4ccccc4n(CC(C)C)c3=O)=NC21 (configuration not stated) | 7.22% (active)
CCN1C(=O)N(CC)C2NNC(Sc3c(C(=O)O)c4ccccc4n(CCC(C)C)c3=O)=NC21 (configuration not stated) | 7.98% (active)
COc1ccc(C(=O)c2cc(C(C)=O)c3c(C)cc(C)cn23)cc1 | 59.6% (inactive)
O=C(N/N=C/c1ccc(Cl)cc1)c1ccc(OCc2nc3ccc(Cl)cc3[nH]2)cc1 | 52.4% (inactive)
COC(=O)c1cc(C(=O)C(Br)Br)n2c1ccc1c3ccccc3ccc12 | -8.15% (active)
O=C(Nc1nc2ccccc2s1)Nc1ccccc1Cl | 97% (inactive)
Oc1ccc(Cl)c(Nc2ncnc3c2cnn3CC(Cl)c2ccc(Br)cc2)c1 (configuration not stated) | 26.2% (inactive)

SMILES | growth
ClC(Cn1ncc2c(Nc3cccc(Br)c3)nc(SCCN3CCOCC3)nc21)c1ccc(Br)cc1 (configuration not stated) | -18% (active)
Nc1cc(-c2c[nH]c3ccc(F)cc23)nc2cc(-c3c[nH]c4ccccc34)nn12 | -18.9% (active)
O=C1CCC(N2C(=O)c3cccc(NCCOCCOCCOCCC(=O)NCCCC(=O)NC(c4ccc5c(c4)OCO5)c4cc(Cl)c5cccnc5c4O)c3C2=O)C(=O)C1 (configuration not stated) | -33.9% (active)
Cn1cc(-c2cc3nc(-c4c[nH]c5ccccc45)cc(N)n3n2)c2ccccc21 | -53.9% (active)
CN1C(=O)C(O)(CC(=O)c2cc3ccccc3oc2=O)c2ccccc21 (configuration not stated) | 82.6% (inactive)
COc1ccc(Nc2nnc(-c3c[nH]c4ccccc34)o2)cc1 | -7.14% (active)
Cc1cccc(C)c1Nc1nnc(-c2c[nH]c3ccccc23)o1 | 93.2% (inactive)
Cc1ccc(O)cc1Nc1nc(SCCN2CCOCC2)nc2c1cnn2CC(Cl)c1ccc(Br)cc1 (configuration not stated) | -55.7% (active)
Fc1ccccc1CNc1nc(SCCN2CCOCC2)nc2c1cnn2CC(Cl)c1ccc(Br)cc1 (configuration not stated) | 22.1% (inactive)
COC(=O)c1cc(C(=O)CBr)n2c1ccc1c3ccccc3ccc12 | 48.8% (inactive)
Oc1ccc(F)c(Nc2nc(SCCN3CCOCC3)nc3c2cnn3CC(Cl)c2ccc(Br)cc2)c1 (configuration not stated) | -20.5% (active)
COC(=O)c1c(C(=O)OC)c2ccc3c4ccccc4ccc3n2c1C(=O)C(C)Br (configuration not stated) | 50.7% (inactive)
Cc1nn(-c2ccccc2)c2nc(C)n(C(=O)N/N=C/c3cccc([N+](=O)[O-])c3)c(=O)c12 | 73.1% (inactive)
COc1ccc2[nH]cc(-c3cc(N)n4nc(-c5c[nH]c6ccccc56)cc4n3)c2c1 | -67.8% (active)
Fc1ccc(F)c(CNc2nc(SCCN3CCOCC3)nc3c2cnn3CC(Cl)c2ccc(Br)cc2)c1 (configuration not stated) | -22.9% (active)
CN1CCN(C(=O)Oc2cc3c(c4ccccc24)[C@H](CCl)CN3C(=O)c2cc3cc(OCCCN4CCC4)ccc3[nH]2)[C@H]2CSSC[C@H]21 | -78.4% (active)
Nc1nc(-c2ccccc2)c(N=Nc2ccc(Cl)cc2Cl)s1 | -63.3% (active)
